Only some compounds are listed: those with a hit (about 2.3% of all), similar ones and a draw of the others.
WRN inhibitor: inhibitors of human WRN helicase | Q14191 | WRN helicase unwinding, fluorescent forked duplex, kinetic | Potency, µM (doses to about 114 µM), without a hit: top-dose activity change, negative = inhibition, most hits filed as inhibitors | 360,000 tested, 0.46% active; note: % is set by controls: 0 for no effect and ±100 for the full control effect; nearly all actives have a fitted effect of over 55% in size
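Kinetic red-fluorescence monitoring (525/598 nm) tracks WRN helicase activity after 100 nM fluorophore-quencher forked duplex and 2 mM ATP are added to 20 nM enzyme pretreated 15 min at room temperature with compound.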
Pol eta inh-1: DNA polymerase eta (human) inhibition. AID 588591. recombinant Pol eta, fluorescent DNA replication assay. Potency, µM (titrated, usually from 114 µM), for inactives: top-dose activity change, negative = inhibition, actives largely listed as inhibitors. 390,000 tested, 1.2% active. Q9Y253; note: % is set by controls: 0 for no effect and ±100 for the full control effect
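Pol eta at 10 nM preincubated with compounds 15 min at room temperature; reaction started with fluorescent substrate (50 nM final) and read kinetically at 0 and 10 min.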
POLI inh: inhibitors of human DNA polymerase iota; Pol iota fluorescent replication assay, 10 min; Q9UNA4; AID 588590; 390,000 tested, 1% active; Potency, µM (series often up to 115 µM), without a hit: at the top dose activity, negative = inhibition, usual class: inhibitors
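Fluorescent replication assay read twice, at 0 min and 10 min after adding 50 nM (final) substrate. Enzyme (10 nM) and compounds were first incubated 15 min at room temperature; enzyme-free buffer wells were negative controls.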
Pol kappa inh-1: blocks human DNA polymerase kappa activity | purified Pol kappa, fluorescent DNA synthesis assay, 10 min | Potency, µM (top dose mostly 107 µM), for the others: top-dose activity, negative = inhibition, most hits filed as inhibitors | 400,000 tested, 0.53% active; note: % is set by controls: 0 for no effect and ±100 for the full control effect
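First, compounds were pin-transferred onto 10 nM Pol kappa. After 15 min at room temperature, substrate was added to 50 nM final. Fluorescence was then measured kinetically at 0 and 10 min.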
POLB inh: DNA polymerase beta (human) inhibition; Potency, µM (top dose mostly 114 µM), without a hit: top-dose activity change, negative = inhibition, hits mostly inhibitors; 340,000 tested, 1.3% active; Pol beta primer extension/strand displacement, fluorescence kinetic; note: % is set by controls: 0 for no effect and ±100 for the full control effect
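Enzyme-only controls used 10 nM Pol beta; buffer lacking enzyme served as negative control. Compound preincubated 15 min, then 50 nM substrate added; 0 and 10 min reads at room temperature.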
TbPGK inh: TbPGK inhibition, hit validation | AID 686980 | TbPGK coupled GAPDH assay, Kinase-Glo luminescence | shares compounds with Pol kappa inh-1 | 500 tested, 79% active | Potency, µM (titrated, usually from 57.5 µM), for inactives: at the highest dose activity change, negative = inhibition, hits mostly inhibitors; note: % is set by controls: 0 for no effect and ±100 for the full control effect; nearly all actives have a fitted effect of over 65% in size
POLI cherry-pick: Inhibitors of human DNA polymerase iota, confirmation; shares compounds with Pol kappa inh-1; Pol iota primer extension, TAMRA/BHQ fluorescence; Potency, µM, usual class: inhibitors; 1,500 tested, 77% active
Pol kappa inh-2: confirmation of human DNA polymerase kappa inhibitors; 920 tested, 76% active; purified Pol-kappa, fluorescent strand-displacement substrate; shares compounds with Pol eta inh-1; Potency, µM, most hits filed as inhibitors; AID 720501
Pol eta inh-2: confirmation of human DNA polymerase eta inhibitors; Potency, µM, most hits filed as inhibitors; AID 720502; shares compounds with Pol eta inh-1; Pol eta primer extension, TAMRA/BHQ fluorescence, 10 min; 2,600 tested, 64% active
* hit, by the source's call; u = inconclusive; x = not tested or not shown; [ ] = another dose, or the depositor's remark. Calls come from the whole dose curve; as a rule, active = well fitted curve in the direction sought with a large enough effect; inconclusive = small, poorly fitted or top-dose-only effect, or another doubt; inactive = no such curve, though single readings can be large; an effect the other way counts as inactive or inconclusive. Potency is the fitted concentration of half-maximal effect.

SMILES | WRN inhibitor | Pol eta inh-1 | POLI inh | Pol kappa inh-1 | POLB inh | POLI cherry-pick | Pol eta inh-2 | others
O=C(O)c1ccc(/C=C2\COc3ccccc3C2=O)cc1 | u | u | u | 2% | 10% | x | u
Cc1ccc(C=C2C(=O)c3ccccc3C2=O)o1 | u | 13µM* | 22µM* | u | 14µM* | 47* | 48* | Pol kappa inh-2=42*
Cc1cccc2c(/C=C/c3ccc(N(C)C)cc3)ccnc12 | x | x | u | -10% | x | x | x
COc1ccc(C(=O)NCC2CCCO2)cc1 (centres undefined) | u | -2% | 24% | -24% | 0% | x | x
CN(Cc1cc(Cl)cc(Cl)c1)CC(C(=O)c1ccccc1)c1ccccc1 (centres undefined) | -9% | -5% | 8% | -4% | x | x | x
O=C(CSc1c2c(nc3ccccc13)CCCC2)NCc1ccco1 | 1% | 19% | 12% | -1%[60.1 µM] | 5% | x | x
Cc1cc(=O)[nH]c(N/N=C/c2c(O)n(-c3ccccc3)c(=O)c3ccccc23)n1 | u | 22µM* | 0% | -25% | 45µM* | 75* | 60*
CS(=O)(=O)n1nc(-c2ccc(Cl)cc2)nc1N | 3% | -26% | 91% | 3% | u | x | x
COc1cc(Nc2nc(SCc3cccc(Cl)c3)nc3ccccc23)cc(OC)c1 | x | -18% | u | -1%[60.1 µM] | -4% | x | x
CCCOc1ccc(CNC(=O)Cn2cc3c(n2)-c2c(oc(C(=O)N4CCOCC4)c2C)CC3)cc1 | x | -13% | -6% | 4% | 11% | x | x
CCOC(=O)C1=C(C)N=c2s/c(=C\c3ccc(OCC(=O)O)cc3)c(=O)n2C1c1ccc(OC(C)C)cc1 (centres undefined) | -22% | u | u | -18% | -15% | x | x
Cc1ccc(C(=O)OCC(=O)NCc2ccco2)cc1 | -8% | u | 3% | -5% | 4% | x | x
CN1N/C(=C\c2ccccc2)N=C2C(=O)N(C)C(=O)N=C21 | x | x | -98% | u | x | 2.7* | 5.4*
O=C(NCc1ccccc1C(F)(F)F)c1cccc2c1C(=O)c1ccc(N3CCC(N4CCCCC4)CC3)cc1S2(=O)=O | 124% | u | x | x | x | u | 60*
CCN(C(=O)COC(=O)Cc1coc2cc(C)ccc12)c1c(N)n(Cc2ccccc2)c(=O)[nH]c1=O | -30% | 0% | u | -27% | x | x | x
C/C(=N\NC(=O)c1ccc(F)cc1)c1ccc(N2CCOCC2)cc1 | -3% | -17% | 28% | -14% | 20% | x | x
COC(=O)c1ccc(-c2ccc(C(c3c(C)[nH][nH]c3=O)c3c(C)[nH][nH]c3=O)o2)cc1 | u | 25µM* | 3.5µM* | u | 20µM* | u | 76*
O=C(O)c1ccc(NC2=C/C(=N/S(=O)(=O)c3cccs3)c3ccccc3C2=O)cc1 | -16%[11.6 µM] | 8.9µM* | x | x | x | 30* | 21*
C=CCn1c(C)cc(C(=O)Cn2ncc(Cl)c(Cl)c2=O)c1C | u | 28µM* | 20µM* | u | 11µM* | u | 76*
Cc1cc(C)c(NC(=O)COCc2cc(-c3cccs3)on2)c(C)c1 | x | 12% | -17% | -9% | 17% | x | x
O=C(CCc1ccco1)CCc1ccco1 | -13%[11.6 µM] | u | 25µM* | u | x | u | 76* | Pol kappa inh-2=34*
CCC(=O)Nc1ccc(C(=O)COC(=O)c2nc3nccc(C)n3n2)cc1 | u | 3.5µM* | 4µM* | u | x | 17* | 27* | Pol kappa inh-2=17*
CCOC(=O)N1CCN(Cc2nc(-c3cccs3)no2)CC1 | 1% | -7% | 20% | 4% | 37% | x | x
COc1ccc(CN2CCN(C(=O)c3ccco3)CC2)cc1OC | -6%[57.1 µM] | -10% | 57% | -10% | 30% | x | x
Cc1c(NC(=O)Nc2ccccc2C(F)(F)F)sc2nc3n(c(=O)c12)CCC(C)CC3 (centres undefined) | x | -5% | 16% | 13% | 28% | x | x
COc1ccc(/C=C2\SC(=N)N(c3nccs3)C2=O)cc1OC | -25%[57.1 µM] | u | 23% | -21% | u | x | x
C=CSc1sc(Cl)c(N(C)C)c1[N+](=O)[O-] | -1% | -2% | 23% | -9% | 11% | x | x
Cc1ccc2c(c1)c(=O)c1c3n2CCN(C(=O)CCl)C3CC1 (centres undefined) | u | 6.3µM* | u | -41% | 16µM* | 60* | 60*
COc1cc(/C=C/c2nc(C#N)c(NC3CCCCC3)o2)cc(OC)c1OC | x | u | 13% | -23% | 2% | x | x

Assay outcomes: PubChem BioAssay, National Center for Advancing Translational Sciences (NCATS)
